# B1: unnamed (peptide)
# chain: HKVLRPFLLRRLKKD
# B2: unnamed (peptide)
# chain: IVNKPLPPLPVAGSS
# Experiments:
# Assay in all cases: SPOT peptide array binding signal intensity (averaged, normalized) (arbitrary units (background-subtracted, floor 0; scale differs between SH3 domains)); higher = stronger binding of the SH3 domain to the peptide
# AgAbp1 = molecular target: AgAbp1
# Method in brief: (§1)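 Peptides were synthetic 15-mers on cellulose membranes, with every cysteine replaced by serine. They were incubated overnight at 4°C with GST-SH3 domains from four yeast species at 10 μg/ml in TBS-based blocking buffer. Binding signal, the replicate-averaged normalized and background-subtracted spot intensity, is in arbitrary units that differ between domains.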
# AgBbc1 = molecular target: AgBbc1
# Method in brief: as §1
# AgBem1-D1 = molecular target: AgBem1-D1
# Method in brief: as §1
# AgBzz1-D1 = molecular target: AgBzz1-D1
# Method in brief: as §1
# AgBzz1-D2 = molecular target: AgBzz1-D2
# Method in brief: as §1
# AgCyk3 = molecular target: AgCyk3
# Method in brief: as §1
# AgFus1 = molecular target: AgFus1
# Method in brief: as §1
# AgHof1 = molecular target: AgHof1
# Method in brief: as §1
# AgHse1 = molecular target: AgHse1
# Method in brief: as §1
# AgLsb1 = molecular target: AgLsb1
# Method in brief: as §1
# AgLsb4 = molecular target: AgLsb4
# Method in brief: as §1
# AgMyo5 = molecular target: AgMyo5
# Method in brief: as §1
# AgNbp2 = molecular target: AgNbp2
# Method in brief: as §1
# AgRvs167 = molecular target: AgRvs167
# Method in brief: as §1
# AgSho1 = molecular target: AgSho1
# Method in brief: as §1
# AgSla1-D1-D2 = molecular target: AgSla1-D1-D2
# Method in brief: as §1
# AgSla1-D3 = molecular target: AgSla1-D3
# Method in brief: as §1
# CaAbp1-D1 = molecular target: CaAbp1-D1
# Method in brief: as §1
# CaAbp1-D2 = molecular target: CaAbp1-D2
# Method in brief: as §1
# CaBbc1 = molecular target: CaBbc1
# Method in brief: as §1
# CaBem1-D1 = molecular target: CaBem1-D1
# Method in brief: as §1
# CaBzz1-D1 = molecular target: CaBzz1-D1
# Method in brief: as §1
# CaBzz1-D2 = molecular target: CaBzz1-D2
# Method in brief: as §1
# CaCyk3 = molecular target: CaCyk3
# Method in brief: as §1
# CaFus1 = molecular target: CaFus1
# Method in brief: as §1
# CaHof1 = molecular target: CaHof1
# Method in brief: as §1
# CaHse1 = molecular target: CaHse1
# Method in brief: as §1
# CaLsb1 = molecular target: CaLsb1
# Method in brief: as §1
# CaLsb4 = molecular target: CaLsb4
# Method in brief: as §1
# CaMyo5 = molecular target: CaMyo5
# Method in brief: as §1
# CaNbp2 = molecular target: CaNbp2
# Method in brief: as §1
# CaRvs167 = molecular target: CaRvs167
# Method in brief: as §1
# CaRvs167-3 = molecular target: CaRvs167-3
# Method in brief: as §1
# CaSho1 = molecular target: CaSho1
# Method in brief: as §1
# CaSla1-D1-D2 = molecular target: CaSla1-D1-D2
# Method in brief: as §1
# CaSla1-D3 = molecular target: CaSla1-D3
# Method in brief: as §1
# ScAbp1 = molecular target: ScAbp1
# Method in brief: as §1
# ScBbc1 = molecular target: ScBbc1
# Method in brief: as §1
# ScBem1-D1 = molecular target: ScBem1-D1
# Method in brief: as §1
# ScBzz1-D1 = molecular target: ScBzz1-D1
# Method in brief: as §1
# ScBzz1-D2 = molecular target: ScBzz1-D2
# Method in brief: as §1
# ScCyk3 = molecular target: ScCyk3
# Method in brief: as §1
# ScFus1 = molecular target: ScFus1
# Method in brief: as §1
# ScHof1 = molecular target: ScHof1
# Method in brief: as §1
# ScHse1 = molecular target: ScHse1
# Method in brief: as §1
# ScLsb1 = molecular target: ScLsb1
# Method in brief: as §1
# ScLsb2 = molecular target: ScLsb2
# Method in brief: as §1
# ScLsb3 = molecular target: ScLsb3
# Method in brief: as §1
# ScLsb4 = molecular target: ScLsb4
# Method in brief: as §1
# ScMyo3 = molecular target: ScMyo3
# Method in brief: as §1
# ScMyo5 = molecular target: ScMyo5
# Method in brief: as §1
# ScNbp2 = molecular target: ScNbp2
# Method in brief: as §1
# ScPex13 = molecular target: ScPex13
# Method in brief: as §1
# ScRvs167 = molecular target: ScRvs167
# Method in brief: as §1
# ScSho1 = molecular target: ScSho1
# Method in brief: as §1
# ScSla1-D1-D2 = molecular target: ScSla1-D1-D2
# Method in brief: as §1
# ScSla1-D3 = molecular target: ScSla1-D3
# Method in brief: as §1
# SpAbp1-D1 = molecular target: SpAbp1-D1
# Method in brief: as §1
# SpBbc1 = molecular target: SpBbc1
# Method in brief: as §1
# SpBzz1-D1 = molecular target: SpBzz1-D1
# Method in brief: as §1
# SpBzz1-D2 = molecular target: SpBzz1-D2
# Method in brief: as §1
# SpCyk3 = molecular target: SpCyk3
# Method in brief: as §1
# SpHof1 = molecular target: SpHof1
# Method in brief: as §1
# SpHof1-2 = molecular target: SpHof1-2
# Method in brief: as §1
# SpHof1-3 = molecular target: SpHof1-3
# Method in brief: as §1
# SpHse1 = molecular target: SpHse1
# Method in brief: as §1
# SpLsb1 = molecular target: SpLsb1
# Method in brief: as §1
# SpLsb4 = molecular target: SpLsb4
# Method in brief: as §1
# SpMyo1 = molecular target: SpMyo1
# Method in brief: as §1
# SpNbp2 = molecular target: SpNbp2
# Method in brief: as §1
# SpPex13 = molecular target: SpPex13
# Method in brief: as §1
# SpRvs167 = molecular target: SpRvs167
# Method in brief: as §1
# SpSla1-D1-D2 = molecular target: SpSla1-D1-D2
# Method in brief: as §1
# SpSla1-D3 = molecular target: SpSla1-D3
# Method in brief: as §1
binder,measurement,setting,value
B1,SPOT peptide array binding signal intensity,AgAbp1,172
same,SPOT peptide array binding signal intensity,AgBbc1,≤ 0
same,SPOT peptide array binding signal intensity,AgBem1-D1,≤ 0
same,SPOT peptide array binding signal intensity,AgBzz1-D1,1.5
same,SPOT peptide array binding signal intensity,AgBzz1-D2,31.5
same,SPOT peptide array binding signal intensity,AgCyk3,≤ 0
same,SPOT peptide array binding signal intensity,AgFus1,479
same,SPOT peptide array binding signal intensity,AgHof1,39.4
same,SPOT peptide array binding signal intensity,AgHse1,2970
same,SPOT peptide array binding signal intensity,AgLsb1,0.5
same,SPOT peptide array binding signal intensity,AgLsb4,19.5
same,SPOT peptide array binding signal intensity,AgMyo5,≤ 0
same,SPOT peptide array binding signal intensity,AgNbp2,45.8
same,SPOT peptide array binding signal intensity,AgRvs167,0.5
same,SPOT peptide array binding signal intensity,AgSho1,156
same,SPOT peptide array binding signal intensity,AgSla1-D1-D2,27
same,SPOT peptide array binding signal intensity,AgSla1-D3,2.75
same,SPOT peptide array binding signal intensity,CaAbp1-D1,569
same,SPOT peptide array binding signal intensity,CaAbp1-D2,617
same,SPOT peptide array binding signal intensity,CaBbc1,≤ 0
same,SPOT peptide array binding signal intensity,CaBem1-D1,3.5
same,SPOT peptide array binding signal intensity,CaBzz1-D1,≤ 0
same,SPOT peptide array binding signal intensity,CaBzz1-D2,≤ 0
same,SPOT peptide array binding signal intensity,CaCyk3,≤ 0
same,SPOT peptide array binding signal intensity,CaFus1,2980
same,SPOT peptide array binding signal intensity,CaHof1,7.63e-06
same,SPOT peptide array binding signal intensity,CaHse1,124
same,SPOT peptide array binding signal intensity,CaLsb1,≤ 0
same,SPOT peptide array binding signal intensity,CaLsb4,≤ 0
same,SPOT peptide array binding signal intensity,CaMyo5,≤ 0
same,SPOT peptide array binding signal intensity,CaNbp2,715
same,SPOT peptide array binding signal intensity,CaRvs167,6.08
same,SPOT peptide array binding signal intensity,CaRvs167-3,281
same,SPOT peptide array binding signal intensity,CaSho1,736
same,SPOT peptide array binding signal intensity,CaSla1-D1-D2,8.5
same,SPOT peptide array binding signal intensity,CaSla1-D3,15.5
same,SPOT peptide array binding signal intensity,ScAbp1,271
same,SPOT peptide array binding signal intensity,ScBbc1,≤ 0
same,SPOT peptide array binding signal intensity,ScBem1-D1,19.5
same,SPOT peptide array binding signal intensity,ScBzz1-D1,22.5
same,SPOT peptide array binding signal intensity,ScBzz1-D2,≤ 0
same,SPOT peptide array binding signal intensity,ScCyk3,38
same,SPOT peptide array binding signal intensity,ScFus1,742
same,SPOT peptide array binding signal intensity,ScHof1,≤ 0
same,SPOT peptide array binding signal intensity,ScHse1,2170
same,SPOT peptide array binding signal intensity,ScLsb1,≤ 0
same,SPOT peptide array binding signal intensity,ScLsb2,≤ 0
same,SPOT peptide array binding signal intensity,ScLsb3,≤ 0
same,SPOT peptide array binding signal intensity,ScLsb4,≤ 0
same,SPOT peptide array binding signal intensity,ScMyo3,1.12
same,SPOT peptide array binding signal intensity,ScMyo5,2.5
same,SPOT peptide array binding signal intensity,ScNbp2,102
same,SPOT peptide array binding signal intensity,ScPex13,0.5
same,SPOT peptide array binding signal intensity,ScRvs167,3.42
same,SPOT peptide array binding signal intensity,ScSho1,994
same,SPOT peptide array binding signal intensity,ScSla1-D1-D2,≤ 0
same,SPOT peptide array binding signal intensity,ScSla1-D3,3.25
same,SPOT peptide array binding signal intensity,SpAbp1-D1,250
same,SPOT peptide array binding signal intensity,SpBbc1,3
same,SPOT peptide array binding signal intensity,SpBzz1-D1,70
B2,SPOT peptide array binding signal intensity,CaNbp2,≤ 0
same,SPOT peptide array binding signal intensity,CaRvs167,1.17
same,SPOT peptide array binding signal intensity,CaRvs167-3,≤ 0
same,SPOT peptide array binding signal intensity,CaSho1,6570
same,SPOT peptide array binding signal intensity,CaSla1-D1-D2,338
same,SPOT peptide array binding signal intensity,CaSla1-D3,0.5
same,SPOT peptide array binding signal intensity,ScAbp1,378
same,SPOT peptide array binding signal intensity,ScBbc1,0.25
same,SPOT peptide array binding signal intensity,ScBem1-D1,≤ 0
same,SPOT peptide array binding signal intensity,ScBzz1-D1,≤ 0
same,SPOT peptide array binding signal intensity,ScBzz1-D2,≤ 0
same,SPOT peptide array binding signal intensity,ScCyk3,≤ 0
same,SPOT peptide array binding signal intensity,ScFus1,10
same,SPOT peptide array binding signal intensity,ScHof1,1300
same,SPOT peptide array binding signal intensity,ScHse1,32
same,SPOT peptide array binding signal intensity,ScLsb1,≤ 0
same,SPOT peptide array binding signal intensity,ScLsb2,≤ 0
same,SPOT peptide array binding signal intensity,ScLsb3,154
same,SPOT peptide array binding signal intensity,ScLsb4,≤ 0
same,SPOT peptide array binding signal intensity,ScMyo3,≤ 0
same,SPOT peptide array binding signal intensity,ScMyo5,≤ 0
same,SPOT peptide array binding signal intensity,ScNbp2,≤ 0
same,SPOT peptide array binding signal intensity,ScPex13,2500
same,SPOT peptide array binding signal intensity,ScRvs167,97.8
same,SPOT peptide array binding signal intensity,ScSho1,7450
same,SPOT peptide array binding signal intensity,ScSla1-D1-D2,288
same,SPOT peptide array binding signal intensity,ScSla1-D3,1.5
same,SPOT peptide array binding signal intensity,SpAbp1-D1,1580
same,SPOT peptide array binding signal intensity,SpBbc1,1
same,SPOT peptide array binding signal intensity,SpBzz1-D1,159
same,SPOT peptide array binding signal intensity,SpBzz1-D2,≤ 0
same,SPOT peptide array binding signal intensity,SpCyk3,3
same,SPOT peptide array binding signal intensity,SpHof1,2930
same,SPOT peptide array binding signal intensity,SpHof1-2,3490
same,SPOT peptide array binding signal intensity,SpHof1-3,5540
same,SPOT peptide array binding signal intensity,SpHse1,15
same,SPOT peptide array binding signal intensity,SpLsb1,47
same,SPOT peptide array binding signal intensity,SpLsb4,1.5
same,SPOT peptide array binding signal intensity,SpMyo1,184
same,SPOT peptide array binding signal intensity,SpNbp2,11
same,SPOT peptide array binding signal intensity,SpPex13,15
same,SPOT peptide array binding signal intensity,SpRvs167,1580
same,SPOT peptide array binding signal intensity,SpSla1-D1-D2,1200
same,SPOT peptide array binding signal intensity,SpSla1-D3,≤ 0

# Reference: the supplement of paper PMC4466140
